Where “and” joins values, the source holds several entries; their conditions need not be identical. Equal values may be shown once. Compounds without any hit were thinned out: in the full panel of roughly 83,000, 20% have a hit.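 Activity criterion: percent growth below 10, measured after cells in 96-well plates were exposed to a single compound concentration for 48 hours.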 Calls of active or inactive are those of the source.

The first assay deals with RPMI-8226 leukemia. Briefly: NCI-60 one-dose screen, 48 h (100 = growth as untreated, 0 = no growth, -100 = all killed). The conditions noted are these: 1 µM. The procedure: Growth inhibition of the RPMI-8226 human tumor cell line is measured as a screen for anti-cancer activity. Cells are grown in 96 well plates and exposed to the test compound for 48 hours. Compounds are tested at a single concentration, which is 10^-5 M for most compounds. The reported endpoint is percent growth (GI% or GIPRCNT), where numbers from 0 - 100% represent growth inhibition, and numbers from -100% - 0 represent cell death. For example, a value of 40 represents 60% growth inhibition. A value of 0 means no net growth occurred over the course of the experiment. A value of -40 indicates 40% of cells at the beginning of the experiment died by the end of the experiment. A value of -100 means all cells are dead at the end of the experiment.
NCI-60 Human Tumor Cell Lines Screen was performed using the standard one-dose NCI protocol, which is described in more detail at https://dtp.cancer.gov/discovery_development/nci-60/default.htm.
Compounds with GIPRCNT values below 10 were considered active. Activity score was based on GIPRCNT using the following formula: […]
Score is 0 for GIPRCNT values of 100 or above, 50 for GIPRCNT values of 0, and 100 for GIPRCNT values of -100.
In the case of `CNC(=O)c1cc(Oc2ccc(CC(=O)Nc3cc(C(C)(C)C)nn3C)cc2)ccn1`, the growth was 46.2% (inactive).

The same assay, now with this note: 10 µM.
As for `CNC(=O)c1cc(Oc2ccc(CC(=O)Nc3cc(C(C)(C)C)nn3C)cc2)ccn1`, the growth is 62.6% (inactive). Still for that read-out and setting: as for `O=C(O)c1sccc1O`, the figure is 71.4% (inactive).

The assay is the same for the next values; noted with them: 10 µM unless noted.
As to `O=C(O)C1C2C=CC(C2)C1C(=O)O` (stereo not given), the growth was 103% (inactive) and 29.3% (inactive) and 98.3% (inactive). `CCOc1ccc2cc(-c3nn(CC4CCN(C)CC4)c4ncnc(N)c34)ccc2c1`: the growth is 75.9% (inactive) and 2.42% (active). Still for that read-out and setting: the result for `O=C=NC(c1ccccc1)(c1ccccc1)c1ccccc1` reads 119% (inactive). `Cc1cc(O)c2c(c1)C(=O)c1cc(O)cc(O)c1C2=O`: the growth was 75.8% (inactive) and 74.3% (inactive).

As to `CCCCOc1cc(C(=O)NCCN(CC)CC)c2ccccc2n1`, the growth is 85.4% (inactive) and 93.6% (inactive). For `O=C(CCl)c1ccc2c(c1)Nc1ccccc1S2`, the growth is 63.4% (inactive) and 52.1% (inactive).

In the case of `Cc1cc(N=Nc2ccc(C)c(N=Nc3cc(C)c(N)cc3N)c2)c(N)cc1N`, the growth is 43.6% (inactive) and 88.2% (inactive). As to `Oc1ccccc1/C=N\NC(=S)N/N=C/c1ccccc1O`, the growth is 29.3% (inactive) and 40.7% (inactive). With `COc1cc(/C=N/Nc2nc3c([nH]2)c(=O)n(C)c(=O)n3C)ccc1O`, the growth was 98.3% (inactive) and 103% (inactive). With `Cn1cnc([N+](=O)[O-])c1Sc1ncnc2nc[nH]c12`, the growth is 34.1% (inactive) and 36.5% (inactive). Consider `NC(=S)N/N=C(\c1ccc(Br)cc1)C1CC1`, for which the growth is 71.3% (inactive) and 60.9% (inactive). As to `O=[N+]([O-])c1ccccc1/C=N\Nc1ccccc1`, the growth was 77.5% (inactive) and 95.6% (inactive).

With `COc1ccc(/C(C#N)=C/c2ccccn2)cc1`, the growth was 93.8% (inactive). In the case of `Nc1cc2c(cc1N)-c1ccccc1C2`, the growth is 41.3% (inactive) and 61% (inactive). `CC(=O)NC(Cc1ccccc1)C(=O)Oc1ccc2ccccc2c1` (stereo not given): the growth was 90.2% (inactive). As to `Nc1ccc2ccc(N)cc2c1`, the growth was 84.6% (inactive). Same read-out and setting: as for `O=C(O)C1(C(=O)O)CCC1.[NH2-].[NH2-].[Pt+2]`, the figure is 104% (inactive). For the compound `O=C(O)CCCCc1ccc([N+](=O)[O-])cc1`, the growth was 95.4% (inactive) and 87.7% (inactive). Regarding `O=C(CCc1ccc(O)cc1)N/N=C/c1cc(Br)ccc1O`, the growth was 45.2% (inactive).

For `Nc1ccccc1SC1CC(=O)N(c2cccc3ccccc23)C1=O` (stereo not given), the growth was 86.3% (inactive). For the compound `O=c1c2ccccc2nc2n1Cc1nc3ccccc3c(=O)n1C2`, the growth was 93% (inactive) and 102% (inactive).

Consider `Cc1ccc(NCSc2ccc(Cl)cc2)cc1`, for which the growth was 20.8% (inactive). On to `O=C(CN1CCN(c2cc3c(cc2F)c(=O)c(C(=O)O)cn3C2CC2)CC1)Nc1ccc(Cl)cc1`, for which the growth is 72.2% (inactive).

With `CCN(CC)CCCC(C)Nc1ccnc2cc(Oc3ccccc3)ccc12` (stereo not given), the growth was 68.6% (inactive). Take `CC(C)(C)c1cc(NC(=O)Cc2ccc(-c3cnc4cc(-c5cnn(CCN6CCOCC6)c5)ccc4n3)cc2)no1`: the growth was 22.5% (inactive). Still for that read-out and setting: the result for `CC(=O)c1ccccc1O` reads 106% (inactive) and 103% (inactive). As for `Cc1ccc(-c2noc(C)n2)cc1`, the growth was 105% (inactive). For the compound `Cc1cccc(/C=C\C(=O)c2ccc(Cl)cc2)c1`, the growth was 26.1% (inactive). On the same count and under the same terms, the result for `Oc1ccccc1C=NCC1CCC(CN=Cc2ccccc2O)CC1` (stereo not given) reads 90.9% (inactive).

As for `COc1ccc(-c2cn[nH]c2-c2cc(OC)c(OC)c(OC)c2)cc1N`, the growth is 29.4% (inactive) and 23.7% (inactive). On the same count and under the same terms, as for `O=C(CN1CCOCC1)N1CCOCC1`, the figure is 96.3% (inactive) and 106% (inactive); as for `COc1ccc2cc3[n+](cc2c1OC)CCc1cc2c(cc1-3)OCO2`, 60.4% (inactive) and 43.8% (inactive). Take `CCN(CC)CCC(CNc1ccnc2cc(Cl)ccc12)c1ccc(OC)cc1` (stereo not given): the growth is 60.1% (inactive) and 39% (inactive). Take `CN1CCN(C2CCN(C(=O)Nc3cc(Oc4ccc(NC(=O)C5(C(=O)Nc6ccc(F)cc6)CC5)c(F)c4)ccn3)CC2)CC1`: the growth is -38.9% (active) and 105% (inactive). On to `O=[N+]([O-])c1ccccc1N(S(=O)(=O)c1ccccc1)S(=O)(=O)c1ccccc1`, for which the growth is 85.4% (inactive) and 90.4% (inactive). As to `O=S(=O)(Nc1ccccc1)C1CCCCC1`, the growth is 93.9% (inactive) and 106% (inactive).

The assay is the same for the next values; noted with them: 100 µM.
Take `O=C(O)c1sccc1O`: the growth was 16% (inactive).
